M1 ag parental = nonselective activator or artifact in parental CHO-K1 cells. Fluo-8 calcium fluorescence; scaled to maximal ATP response, vehicle zero. activation, % at 3 µM. 0.48% of 360,000 active. AID 602248; in the data active = activation above about 15%;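 note: untransfected CHO-K1 host cells lacking M1 receptor as counterscreen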
M1 PAM parental = M1 PAM counterscreen hit in parental CHO-K1 cells; AID 602247; activation, % at 3 µM; 0.02% of 360,000 active; ATP EC20, Fluo-8 calcium fluorescence; 0% at ATP EC20, 100% at ATP max;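 active = activation above the run cutoff, the mean activation of all test compounds plus 3 SD, cut at about 40% in these data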;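 note: peak over basal fluorescence ratio in a 140 s read after ATP addition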
M1 ag = activates human CHRM1 receptor. CHO-K1 hM1, Fluo-8 calcium fluorescence, agonist mode; 0% DMSO, 100% acetylcholine EC100. activation, % at 3 µM. 0.33% of 360,000 active;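 active = activation above the run's mean compound activation plus 3 SD, cut at about 16% in these data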;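 note: peak over basal fluorescence ratio within a 140 s kinetic read after compound addition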
Target sequence (P11229 whole entry, looked up): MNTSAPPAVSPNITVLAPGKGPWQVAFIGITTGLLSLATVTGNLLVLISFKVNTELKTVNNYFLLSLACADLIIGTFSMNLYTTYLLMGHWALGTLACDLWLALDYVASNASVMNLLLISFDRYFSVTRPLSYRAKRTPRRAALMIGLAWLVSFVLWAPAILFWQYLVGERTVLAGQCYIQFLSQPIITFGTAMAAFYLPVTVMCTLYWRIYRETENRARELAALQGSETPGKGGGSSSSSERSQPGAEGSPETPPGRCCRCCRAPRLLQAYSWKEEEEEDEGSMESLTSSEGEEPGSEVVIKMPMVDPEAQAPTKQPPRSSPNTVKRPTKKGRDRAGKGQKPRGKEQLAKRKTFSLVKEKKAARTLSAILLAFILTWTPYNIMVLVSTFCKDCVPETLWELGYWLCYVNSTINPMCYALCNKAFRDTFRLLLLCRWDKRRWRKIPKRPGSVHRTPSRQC
CHO-K1 Ca antag = nonselective inhibitor or artifact in parental CHO-K1 cells | AID 602250 | inhibition, % at 3 µM | ATP-induced calcium, Fluo-8 fluorescence | 0.6% of 360,000 active;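 active = inhibition above a per-plate cutoff, the plate's mean sample inhibition plus 3 SD, cut at about 24% in these data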;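 note: 0% = DMSO plus EC80 ATP and 100% = DMSO alone without ATP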
CHRM1 antagonist = antagonists of human M1 muscarinic receptor. P11229. CHO-K1 hM1, Fluo-8 calcium fluorescence, ACh EC80 antagonist. inhibition, % at 3 µM. 1.3% of 360,000 active. AID 588852;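 active = percent inhibition above its own plate's cutoff, namely the mean of that plate's compound wells plus 3 SD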;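 note: peak over basal fluorescence ratio during 140 s after agonist addition; 0% = ACh EC80 plus DMSO and 100% = DMSO alone without agonist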
CHRM1 PAM = human CHRM1 positive allosteric modulation; P11229; CHO-K1 hM1, Fluo-8 calcium fluorescence, ACh EC20; 0% = ACh EC20, 100% = maximal ACh; activation, % at 3 µM; 0.088% of 360,000 active; in the data active = activation above about 19%, passing the limit was not always enough
The depositor's hits bear a star; . = not tested or not shown. The list is not random: actives were taken first. Their share in the collection is about 2.3%.

SMILES	M1 ag parental	M1 PAM parental	M1 ag	CHO-K1 Ca antag	CHRM1 antagonist	CHRM1 PAM
CSCCC(NC(=O)c1ccc(Cl)cc1Cl)C(=O)NCc1ccccn1 (configuration not stated)	0.1	16.7	-2.8	35.4*	-11.7	6.9
CCCCc1ncc(CN2CCN(Cc3ccc(C)cc3)C(CCO)C2)[nH]1 (configuration not stated)	0.5	24.9	-7.8	-20.3	-16.5	11.8
COc1ccc(CCN(C)C(=O)c2cc(-c3ccccc3)nc3ccc(C)cc23)cc1OC	3.0	-21.6	-2.5	1.5	12.3	-1.6
COc1ccc(C(=O)NC2CCCc3c2cnn3-c2ccc(C)c(C)c2)c(OC)c1OC (configuration not stated)	2.4	9.4	-2.0	1.3	-13.2	1.8
COc1ccc(C(CCNCc2ccc(N(C)C)cc2)c2ccccc2)cc1 (configuration not stated)	22.5*	-9.0	-6.6	3.0	14.3	-2.6
CC1CN(C(=O)c2ccc(Br)c(S(=O)(=O)N3CCOCC3)c2)CC(C)O1 (configuration not stated)	-0.3	-3.5	0.5	-6.2	7.8	-3.1
CC1CCC(NC(=O)C2COc3ccccc3O2)CC1 (configuration not stated)	-0.6	-8.4	-6.3	20.6	-5.3	2.2
COc1ccc(C2c3[nH]c4ccccc4c3CCN2C(=O)c2ccccc2C(C)=O)c(F)c1 (configuration not stated)	2.9	8.8	-2.2	2.2	-21.5	12.3
Cc1ccc(NC(=O)CSc2ccc(S(=O)(=O)N3CCCC3)cn2)cc1F	16.1*	14.8	-1.5	-1.8	4.8	-6.0
CCCCn1c(=O)[nH]c2nc3cc(N)ccc3nc2c1=O	24.4*	-7.5	25.3*	20.5	22.7	-9.7
O=C(NC(=S)/C(=C1\CCCCCN1)[N+](=O)[O-])c1ccccc1	0.4	4.6	-3.9	-6.0	16.3	-8.6
Cc1nc2cc(Cl)c(Cl)cc2n1CCCO	1.4	17.2	-7.3	-5.3	-4.9	5.2
CC1CCCN(CCCNC(=O)c2ccc(CS(=O)(=O)c3c(Cl)cccc3Cl)o2)C1 (configuration not stated)	0.8	2.5	-5.4	-10.2	57.1*	-20.9
C(=C\c1ccccc1)/CN1CCN(C(c2ccccc2)c2nnnn2C2CCCC2)CC1 (configuration not stated)	1.9	16.9	-4.6	-25.4	53.9*	-22.8
O=C(NNC(=O)c1ccccc1F)c1cccc(S(=O)(=O)N2CCc3ccccc32)c1	13.0	-11.0	0.2	19.5	37.6*	-14.2
Clc1ccc(OCCN2CCCCC2)cc1Cl	1.4	11.5	-11.9	-15.1	29.3*	-17.2
CCOC(=O)CSc1nc2sc3c(c2c(=O)n1-c1ccc(OCC)cc1)CCN(C)C3	-0.5	1.3	-6.4	-5.6	-7.1	8.9
Cn1nc(C2CC2)cc1NC(=O)C1(C)CCN1C(=O)Cc1ccc(-c2ccccc2)cc1 (configuration not stated)	6.5	-10.8	0.3	10.1	30.0*	-13.2
CN(C)c1ccc(-c2csc(C(C)(O)c3ccc(F)c(F)c3)n2)cc1 (configuration not stated)	0.5	-7.2	-4.8	8.9	24.8*	-12.9
CCC(=O)c1ccc(OCC(=O)N(Cc2nnc(-c3ccccc3Cl)o2)C2CC2)cc1	2.8	14.7	-5.7	-10.6	-10.2	4.6
Cc1ccc(Cc2nc3ccccc3[nH]2)cc1	1.0	11.6	-1.2	-8.8	0.6	5.5
Cn1c(=Nc2ccc(N3CCOCC3)cc2)ccc2ccccc21	0.1	-4.4	-5.8	0.2	47.8*	-13.2
Cc1ccccc1Cn1c(C)nc2ccccc21	10.0	-24.3	0.1	28.6*	39.1*	-16.6
CC(C)Oc1ccc(CNC(=O)CC(c2ccccc2)c2cc(Cl)ccc2O)cc1 (configuration not stated)	1.4	8.9	-6.0	-11.3	6.9	0.1
COc1cc(OC)c(S(=O)(=O)Nc2ccc(C)cn2)cc1NC(C)=O	0.2	10.2	-5.1	-4.9	-5.9	1.8
SMILES	M1 ag parental	M1 PAM parental	M1 ag	CHO-K1 Ca antag	CHRM1 antagonist	CHRM1 PAM
CCc1nc2c(OCCOc3ccc(F)cc3)cccn2c1N(C)C(=O)c1ccc(OC)cc1	1.0	5.6	-8.8	-2.2	22.0	-24.0
Cn1c(=O)c2c(n(C)c1=O)n(C)c(=O)n2C	0.0	10.4	-3.6	0.6	-2.8	0.8
CC(=O)Oc1ccc2c(c1)c(C(C)=O)c(C)n2C	0.5	7.0	-1.1	-9.5	-2.5	4.7
O=c1c2cc(C(F)(F)F)ccc2sn1-c1ccccc1	5.0	10.5	16.0*	-3.4	0.1	-2.5
NC(=O)c1ncc(C(F)(F)F)cc1Oc1cccnc1	4.7	-3.7	-3.5	17.2	9.4	-13.2
O=C(NCc1cccnc1)c1cc(C2CCCCN2S(=O)(=O)c2cccc3cccnc23)on1 (configuration not stated)	-0.4	-0.5	-7.2	4.4	23.6	-8.5
CCn1nc(C)c(CNC(=O)C2CCC(=O)N(CCc3ccc(Cl)cc3)C2)c1C (configuration not stated)	0.6	16.1	-1.5	-9.3	-8.2	7.7
COC(=O)c1ccn(CC(=O)NC2CCCCC2)n1	0.8	14.3	-3.5	-22.4	0.6	5.3
CCCCCc1ccc(OCCC[n+]2ccccc2)c(CCCCC)c1	7.9	16.5	-2.5	-3.9	69.1*	-27.4
Cc1ccc(N2CC(O)(c3cccs3)[N+]3=C2CCCC3)cc1 (configuration not stated)	0.1	-9.2	-7.8	-13.5	40.0*	-22.4
CC(C)[C@H](NS(=O)(=O)c1ccc2c(c1)OCCO2)C(=O)OCC(=O)Nc1cc(Cl)ccc1Cl	6.7	12.7	0.9	6.2	30.6*	-16.4
COc1ccc(CCNCCC(c2ccccc2)c2ccccc2)cc1OC	2.2	3.5	-3.4	9.8	30.4	-24.3
Cc1nn(C)c2nc(-c3cccs3)cc(C(F)(F)F)c12	1.0	-1.5	-6.2	-4.0	12.4	-9.4
Fc1cccc(NC(=S)NCCc2ccccc2)c1	4.8	5.7	-3.3	10.8	9.7	-5.5
Cc1cccnc1NC(=O)CCc1c[nH]c2ccccc12	-0.1	-32.5	1.8	23.8*	-1.5	10.7
COC(=O)c1cc(S(=O)(=O)N2CCC(c3ccccc3)C2)c[nH]1 (configuration not stated)	7.5	-3.8	2.6	3.4	-4.3	3.0
O=C(CN1C(=O)CSc2ccc(S(=O)(=O)N3CCOCC3)cc21)NCCCN1CCCCC1	1.1	13.2	-5.9	-13.9	38.0*	-15.0
CCc1ccccc1NC(=O)c1ccc(CN2CCC(Cc3ccccc3)CC2)cc1	1.7	23.0	-3.7	-11.8	38.0*	-19.8
O=C(CCc1ccccc1)Nc1ccnn1C1CCN(C/C=C/c2ccccc2)CC1	1.9	10.0	-0.4	-13.1	-6.0	-2.3

Screens from PubChem BioAssay.
